HCV inhibitor: inhibitors of hepatitis C virus infection; Huh7.5.1 HCVcc-Cre infection, luciferase reporter, 44 h; Potency, µM (doses to about 41.8 µM), without a hit: at the highest dose activity change, negative = inhibition, actives largely listed as inhibitors; actives 3.4% (n = 340,000); active means well fitted inhibition curve with a large enough effect; inconclusive means small, poorly fitted or top-dose-only effect, or another doubt; inactive means no such curve, though single readings can be large or run the other way; further: potency means the concentration at half of the fitted maximal effect
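Cells seeded at 1,000/well and cultured 4 h, then compounds added followed by HCVcc-Cre virus (~0.5 moi). After 44 h further culture, luciferase substrate was added, plates held 15 min at room temperature, and luminescence read for 15 sec.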
HCMV inh: inhibitors of human cytomegalovirus. HFF cells, HCMV-luciferase reporter, 72 h; stronger effect = lower value. actives 4.5% (n = 410,000). activity change, negative = inhibition, % at 57.5 µM; in the data active means activity change below about -60%; inconclusive means no clear call, values can overlap the other calls; inactive means above about -39%
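Steps: HFFs plated, 16 h 37C; compounds added; HCMV-luciferase added to MOI 1 PFU/cell; 72 h 37C; OneGlo reagent, 5 min room temperature; luminescence read, normalized to controls.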
Vaccinia Venus: vaccinia inhibition (Venus reporter) | Potency, µM (top dose mostly 36.5 µM), for the others: top-dose activity change, negative = inhibition, usual class: inhibitors | actives 0.46% (n = 330,000) | Vaccinia virus Venus reporter expression, fluorescence | AID 720580; calls by dose curve; tested in A549 cells; further: potency means the concentration at half of the fitted maximal effect; nearly all actives have a fitted effect of over 30% in size
LASV entry inh: Lassa virus entry inhibition | actives 1.2% (n = 300,000) | Lassa virus pseudotype entry inhibition, cell reporter | Potency, µM (titrated, usually from 37.9 µM), for inactives: top-dose activity change, negative = inhibition, actives largely listed as inhibitors; calls by dose curve; tested in HEK293 cells; further: potency means the concentration at half of the fitted maximal effect; nearly all actives have a fitted effect of over 50% in size
Vaccinia mCherry: vaccinia inhibition (mCherry reporter) | Vaccinia virus mCherry reporter infection, fluorescence | Potency, µM (series often up to 36.5 µM), without a hit: top-dose activity change, negative = inhibition, actives largely listed as inhibitors | actives 0.63% (n = 310,000) | AID 720579; calls by dose curve; tested in A549 cells; further: potency means the concentration at half of the fitted maximal effect; nearly all actives have a fitted effect of over 35% in size
MARV entry inh: Marburg virus entry inhibition | Potency, µM (top dose mostly 37.8 µM), for the others: at the top dose activity change, negative = inhibition, actives largely listed as inhibitors | Marburg virus pseudotyped entry inhibition, cell reporter | actives 1.8% (n = 300,000); calls by dose curve; tested in HEK293 cells; further: potency means the concentration at half of the fitted maximal effect
* = called active by the depositor; i = inactive; ? = inconclusive; nt = not tested or not shown; [ ] = dose if it differs, or a comment. An excerpt weighted towards active compounds, which were near 7.8% of everything screened. On the % scale 0 is the no-effect control and ±100 the full control effect.

SMILES | HCV inhibitor | HCMV inh | Vaccinia Venus | LASV entry inh | Vaccinia mCherry | MARV entry inh
Cc1cc(C)cc(-n2c(SCC(N)=O)nc3c([nH]c4ccccc43)c2=O)c1 | nt | -71* | -22% | ? | -18% | nt
COc1ccc(CC(=O)NCc2ccc3c(c2)CCN3C(=O)c2cccc(C)c2)cc1 | nt | -14 | -12% | ? | -11% | nt
CCCCN(CCCC)c1ccc(C=Nc2ccc(/C=C/c3ccnc4ccccc34)cc2)cc1C | nt | nt | -14% | nt | -17% | nt
COc1ccc(NC(=O)CSc2nc(-c3ccco3)cc(C(F)(F)F)n2)cc1 | nt | -5 | -22% | ? | -26% | ?
O=C(Oc1nsnc1N1CCCCC1)N1CCOCC1 | 5% | 10 | ? | 3% | 14µM* | -24%
COc1cccc(CNc2ncnc3sc(C(=O)N4CCOCC4)c(C)c23)c1OC | nt | nt | -6% | nt | -20% | nt
O=C(Nc1ccccn1)NC1CCCCC1 | 4% | 22 | -18% | 12% | -22% | ?
CC(=O)N1c2ccc(S(=O)(=O)NCCC(=O)NCCc3ccc(C)cc3)cc2CC1C (stereo unspecified) | ? | 0 | -11%[7.34 µM] | nt | i[7.34 µM] | nt
Cc1ccc(N(CC(=O)Nc2ccc(Br)cc2)S(=O)(=O)c2cccs2)cc1 | nt | -19 | 9% | 3%[46.1 µM] | -4% | 4%[46.1 µM]
COCCN(C(=O)CSc1nnc(C)n1Cc1ccccc1)c1c(N)n(Cc2ccccc2)c(=O)[nH]c1=O | 4% | nt | -2% | 1% | -9% | ?
CCOc1ccccc1NC(=O)Nc1nnc(N2CCCC(C)C2)s1 (stereo unspecified) | nt | 9 | -19% | 16%[46.1 µM] | -18% | 6%[46.1 µM]
Cc1ccc(C(=O)c2oc3ccccc3c2NC(=O)COc2ccccc2Cl)cc1 | nt | 1 | 9% | 17%[46.1 µM] | -6% | -18%[46.1 µM]
CC(C)Oc1cccnc1N(C)C1CCN(Cc2ccccc2)CC1 | -18% | -11 | -9% | -9% | i | 1.8µM*
O=C(Nc1ccc(-c2csc(Nc3cccc(C(F)(F)F)c3)n2)cc1)c1ccccc1 | ? | -83* | ? | nt | ? | nt
COc1cccc(CNC(=O)CSc2nc3ccccc3nc2Cc2ccc(C)cc2)c1OC | nt | -92* | -13% | 0%[46.1 µM] | -15% | nt
COc1ccc(-c2noc(CCC(=O)NCCc3cccc(C)c3)n2)cc1 | 8.9µM* | 8 | nt | ? | nt | -12%
Cc1cc(C)nc(/N=C(\N)Nc2ccc(OCCC(C)C)cc2)n1 | 10µM* | ? | ? | -19% | ? | ?
Oc1cc2c(cc1O)[C@@H](c1ccccc1)CNCC2 | 2%[8.37 µM] | 8 | -7% | -25% | -15% | -21%
CC1(C)CC(=O)C2=C(C1)N1C(=C(C#N)C2c2ccc(Cl)cc2)N=C(N)c2ccccc21 (stereo unspecified) | 8.9µM* | -93* | -27% | ? | ? | ?
CSc1cc(-c2ccc(Cl)cc2)c(C(=O)NN)s1 | 3.5µM* | 9 | nt | 11% | nt | ?
CCC(=O)NC(=S)Nc1ccc(NC(=O)c2ccc(Br)o2)cc1 | ? | -103* | nt | nt | nt | nt
Cn1nc([N+](=O)[O-])nc1S(C)(=O)=O | 10µM* | ? | -22% | ? | ? | ?
CCC(=O)Nc1ccccc1-c1nc2ccccc2n(C(CC)C(=O)Nc2cccc(Cl)c2)c1=O (stereo unspecified) | nt | -108* | ? | -13%[46.1 µM] | ? | -15%[46.1 µM]
CN(C1CCCCC1)S(=O)(=O)c1ccc2c(c1)c(=O)c(C(=O)NCCc1ccc(Cl)cc1)cn2C | nt | 32 | -12% | 4%[46.1 µM] | -23% | -9%[46.1 µM]
CC(=O)N1c2ccc(S(=O)(=O)N3CCCCCC3)cc2CC1C(=O)NC(C)C (stereo unspecified) | nt | -85* | 6% | 4%[46.1 µM] | -5% | nt
CCOC(=O)c1c(-c2ccccc2)oc2ccc(NS(=O)(=O)c3ccc(C(C)C)cc3)cc12 | nt | 21 | -2% | -13%[46.1 µM] | -7% | -3%[46.1 µM]
CCCCc1c(CCC)c(=N)c2ccccc2n1C | ? | -98* | -18% | ? | -25% | ?
